# Assay results taken from the OligoGym collection.
# Target: TAAR8
# Experiment: pooled miR-30 sensor sort-seq; sequence = guide strand
# Conditions: shRNA
# Also: reference of the scale not given here.
row,Sequence,sensor-assay potency score (higher = more potent)
1,TATAAGAAAAATCTTACTGTAA,-0.203
2,AAATCTATCAACACCCAGCCTT,-0.587
3,TAATATATCAACTGTATACGGT,-0.194
4,TAATGGTTGATGAACTAGCCTT,-0.64
5,TAGCCTTTAAAACATCTCCACT,-0.818
6,TTAGCTATAAGAAAAATCTTAC,-0.74
7,TCAGTAACCACAATGTACCTGT,0.327

# Target: TAC4
# Experiment: as above
# Conditions: shRNA
row,Sequence,sensor-assay potency score (higher = more potent)
1,TGAACAGGCTTCTCTTGCCCAG,-1.26
2,TCATCCTCTCTGCCTTCTGTGA,-1.57
3,TATGCTTTTTTTCTCCTTGGCT,-0.257
4,TCTGTGAACAGGCTTCTCTTGC,-0.505
5,TTCTGTGAACAGGCTTCTCTTG,-0.693
6,TCTGCCTTCTGTGAACAGGCTT,-0.554
7,TCTCTGCCTTTTTTTCTCCTTG,-0.948
8,TTCCTCTCCACCATCACCTGCC,0.531
9,TGCTTTTTTTCTCCTTGGCTGG,-1.36
10,TTTTTTTCTCCTTGGCTGGATC,-1.14
11,TGCTTCAGTGCTGAGTGTCTGT,-0.405
12,TGCAGCTGGAGCTGAATGCTGG,-1.1

# Target: TACR1
# Experiment: as above
# Conditions: shRNA
row,Sequence,sensor-assay potency score (higher = more potent)
1,TAGAACAGGCCGTAGTACCATT,-1.05
2,TTTCTCATAAATCTTGTTCGGA,0.392
3,TAGTTCGTCACTGTCCTCATTC,-0.77
4,TAGGTGAAGTTCACCACTGTAT,-0.204
5,TCGATCATGCACACGACTCTGC,0.106
6,TTCTCATAAATCTTGTTCGGAT,-0.905
7,TAGATCAGCACAGTCACACAGA,-0.182
8,TCGTTGTGGACAGCATAGGTGA,-1.11
9,TGACTTTGTACACACTGCCCTG,-1.2
10,TGGTCTTGGAGTCACTTCGTGA,-1.54
11,TTGAGTAGTAGCCCTGGGGGAA,-0.65
12,TTCGTCACTGTCCTCATTCTTT,-0.603

# Target: TAF3
# Experiment: as above
# Conditions: shRNA
row,Sequence,sensor-assay potency score (higher = more potent)
1,TTGATTTTAAACTTGTAGGGAT,0.554
2,TTGTCCTTCTTCTTGTTCGCAC,0.171
3,TTTGGGAGTAGTACACTCCGGG,0.0818
4,TTTCACTTTATCCTTCTCCTTA,0.0178
5,TAACACAACATCTAGCGTGTCC,0.323
6,TTCAGCTTCAGGACTATCCAGT,-0.217
7,AATAACACAACATCTAGCGTGT,0.896
8,TTTATCTGCTACCACAGCCTTT,-0.868
9,TAAACTTGTAGGGATCTGCCTC,0.187
